Bioassay records (PubChem BioAssay)
pCIP destab – compounds decreasing mouse p/CIP protein stability | Q05BA5 | F442A p/CIP-EGFP cells, EGFP fluorescence, 16 h | decrease of EGFP signal, % at 10 µM | 0.01% of 290,000 active | AID 1984;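 active = EGFP signal decrease of at least 30% at 10 µM or well 3 SD below plate mean, unless failing retest; inactive = the rest, including hits failing retest or dose response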
phage Ecoli inh – E. coli growth loss with phage present. 0.26% of 360,000 active. growth absorbance. inhibition, % at 11.9 µM; in the data active = inhibition above about 11%
AddAB inh – less growth of phage-infected E. coli with AddAB. 0.29% of 330,000 active. E. coli expressing H. pylori AddAB, absorbance growth. AID 435030. inhibition, % at 11.9 µM; in the data active = inhibition above about 12%;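 also: 0% = vehicle wells of infected cells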
E coli growth-1 – E. coli growth inhibition | AID 1053175 | 0.21% of 330,000 active | Escherichia coli growth, OD600, 23 h; stronger effect = lower value | OD600 absorbance (no concentration beside the values);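 active = OD600 absorbance below the run mean of sample wells minus 3.6 SD, in any replicate, cut at about 0.56 in these data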
Tat transport – E. coli Tat transport inhibition. E. coli MC4100 TorA-mCherry Tat export, fluorescence. inhibition, % at 10 µM. 0.036% of 340,000 active. AID 488895;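 active = mean replicate inhibition at least 50% and at least half of replicates individually reaching 50%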;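 also: exported cargo escapes ClpAP degradation while cytoplasmic cargo is degraded and loses fluorescence; 0% = median of neutral control wells and 100% = median of NaSCN control wells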
E coli growth-2 – counter-screen for AddAB inhibitors: E. coli growth inhibition. E. coli V3065 growth, OD600 absorbance, 18 h. inhibition, % at 11.9 µM. 0.27% of 330,000 active. AID 449728;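 active = inhibition above the campaign's mean inhibition across all tested compounds plus 3 SD, cut at about 9.9% in these data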;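 also: uninfected addAB+ strain grown without phage in ampicillin broth; 0% = DMSO wells and 100% = ciprofloxacin 0.95 µg/ml wells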
Starred values were filed as active, the others as inactive; i = inactive; . = not tested or not shown; ! = a repeat was not active. This is a sample that favours compounds with a hit; in the whole collection about 0.51% have one here.

SMILES	pCIP destab	phage Ecoli inh	AddAB inh	E coli growth-1	Tat transport	E coli growth-2
O=[N+]([O-])c1ccc(-[n+]2ccc3ccccc3c2)c([N+](=O)[O-])c1	.	3.5	5.0	0.446*	-0.6	1.9
CCOc1ccc(C2C(=C(O)c3ccc(OC)c(OC)c3)C(=O)C(=O)N2c2cc(C)on2)cc1OC (stereo unspecified)	.	.	.	0.695	.	.
Cc1cccc(NC(=O)c2ccc([N+](=O)[O-])o2)c1C	4.9	4.4	2.8	0.702	-6.4	3.2
NC(N)=N/N=C/c1c(Cl)cccc1Cl	-10.3	6.9	5.8	.	3.0	12.2*!
CCN1CCN(C(=O)NC(C(=O)NC2C(=O)N3C(C(=O)O)=C(CSc4nnnn4C)CSC23)c2ccc(O)cc2)C(=O)C1=O (stereo unspecified)	.	.	.	0.061*	.	.
O=C(/C=C/Nc1ccccc1)c1ccc(Cl)cc1Cl	-7.6	2.4	-2.2	0.665	7.5	1.2
Oc1c(Cl)cc(Cl)cc1CNc1nc2ccccc2[nH]1	-0.7	4.8	3.3	0.425*	-16.6	3.3
CNS(=O)(=O)c1ccc(NC(=O)Nc2cccc(F)c2)cc1	-12.3	5.3	9.8	0.511*	-7.1	7.4
CCN1/C(=C/C=C/C=C/c2sc3ccccc3[n+]2CC)Sc2ccccc21	-12.8	.	23.5*	.	.	19.6*
CCOC(=O)c1c(-c2ccc(-c3ccccc3)cc2)csc1NC(=O)CNCCN(C)C	-5.4	-2.7	-5.9	0.413*	13.4	-3.4
NC(N)=NN=Cc1ccccc1Cl	.	.	.	0.697	.	.
CC(CC(=O)Nc1ccccn1)=NNC(=O)c1ccccc1	.	.	.	0.712	.	.
Brc1ccc2nc(-c3cccs3)c(NCC3CCCO3)n2c1 (stereo unspecified)	-11.2	2.0	-2.6	0.696	4.0	-1.2
O=C(CNCc1ccccc1Cl)Nc1cc(S(=O)(=O)N2CCOCC2)ccc1Cl	.	-0.8	-0.5	0.631	1.5	0.5
NC(N)=NN=Cc1ccc(OCc2ccccc2Cl)cc1	.	.	.	0.0445*	.	.
Cc1ccc(-c2nnc(SCC(=O)NN=Cc3c(C)nn(-c4ccccc4)c3C)n2-c2ccccc2)cc1	.	.	.	0.712	.	.
Cc1ccc(-c2nc3ccccc3c(=O)n2O)cc1	5.1	-1.3	-1.4	0.641	2.1	-1.6
Cc1nn(CC(=O)NC2C(=O)N3C(C(=O)O)=C(CSc4nnnn4C)CSC23)cc1Br (stereo unspecified)	15.5	5.1	0.1	0.461*	-11.2	1.2
C/C(=N\NC(=O)c1ccco1)c1ccc(NC(=O)C(F)(F)F)cc1	1.1	2.7	.	.	4.8	.
NC(N)=N/N=C/c1ccccc1Cl	3.5	i	i	.	-2.9	13.4*
O=C(NCc1cccnc1)C(=O)NCC(c1ccco1)N1CCN(c2ccc(F)cc2)CC1 (stereo unspecified)	-3.0	4.5	0.3	0.689	3.7	-2.7
O=C(NCc1cccnc1)c1[nH]c(C(F)(F)F)nc1-c1ccccc1	.	2.4	.	.	.	.
CC(C)CC(=O)N1CC=CC[C@@H](c2ccc(Cl)cc2)N(Cc2ccc(Cl)cc2)C(=O)[C@@H]1Cc1ccccc1	.	1.7	.	.	3.7	.
Cc1cccc(N2C(=O)CS/C2=N\NC(=O)c2ccc(Br)cc2)c1C	-3.7	10.6	12.1	.	-13.5	12.7*
CC(C(=O)NC1C(=O)N2C(C(=O)O)=C(CSc3nnnn3C)CSC12)n1cc(Cl)cn1 (stereo unspecified)	12.9	5.0	-0.7	0.501*	-2.9	1.1
SMILES	pCIP destab	phage Ecoli inh	AddAB inh	E coli growth-1	Tat transport	E coli growth-2
CCOC(=O)c1c(-c2ccccc2)csc1NC(=O)CCN1C(=O)c2ccccc2C1=O	-8.6	3.0	4.8	0.716	1.0	-0.9
CCOc1ccc(S(=O)(=O)NC2CC2)cc1C(N)=O	20.4	4.8	0.5	0.706	-0.4	-2.0
CN1CCC(OC(=O)c2cccc(Br)c2)CC1	-0.4	2.7	0.7	0.73	-8.2	1.6
C=CCOc1cccc(C(=O)N2CCCC(CCC(=O)NCc3ccccc3F)C2)c1 (stereo unspecified)	-12.5	2.0	1.8	0.672	50.5*	-1.5
O=C(NCCCn1ccnc1)c1ccc(Cl)c(Cl)c1	-1.4	0.7	1.2	0.603	3.1	0.9
Cc1nnc2ccc(-c3ccc(NC(=O)Cc4cccs4)cc3)nn12	-6.2	1.1	-2.2	0.681	12.9	-2.6
CCOc1ccc(Cn2cc(F)c(=O)[nH]c2=O)cc1	-19.0	2.5	1.6	0.647	-8.8	1.0
CC(OC(=O)C1CCCCC1)C(=O)Nc1ccc(S(N)(=O)=O)cc1 (stereo unspecified)	.	3.0	1.6	0.676	-11.2	-0.5
Cn1nnnc1SCC1=C(C(=O)O)N2C(=O)C(NC(=O)Cn3nc(C(F)F)cc3C3CC3)C2SC1 (stereo unspecified)	8.0	9.3	0.0	0.487*	-2.3	1.9
NC(N)=NN=Cc1ccc(Br)cc1	.	.	.	0.634	.	.
Nc1ncnc2c1ncn2[C@H]1C[C@H](O)[C@@H](CO)O1	41.1	2.1	6.5	0.76	-1.3	0.7
C[C@@H]1Cc2c(O)c(O)cc(O)c2C(=O)O1	5.3	.	4.4	0.772	2.5	-1.7
COc1ccc(-n2nc(C(=O)NCC(=O)Nc3cccc(NC(C)=O)c3)c3ccccc3c2=O)cc1	-0.8	-4.8	1.4	0.571*	-16.3	-1.8
O=C(CN(Cc1ccccc1Cl)C(=O)c1csnn1)NCc1ccc2c(c1)OCO2	4.3	2.2	2.5	0.555	-1.2	1.8
Cc1c(Cl)cnn1CC(=O)NC1C(=O)N2C(C(=O)O)=C(CSc3nnnn3C)CSC12 (stereo unspecified)	3.7	7.6	-1.9	0.074*	-0.1	-1.9
COc1ccc(-c2cc(-c3n[nH]c(=S)n3-c3ccccc3Cl)[nH]n2)cc1	-4.9	0.0	0.5	0.674	-0.5	-2.5
COc1cccc(C(=O)NCC(c2cccs2)N2CCOCC2)c1 (stereo unspecified)	.	1.6	1.4	0.674	-8.0	-0.3
CCOc1ccc2[nH]c3c(NCCC(C)C)ncnc3c2c1	3.0	8.5	.	0.502*	-3.9	.
FC(F)Sc1ccc(NC(=S)NC(c2ccccc2)c2ccccc2)cc1	3.4	5.4	7.9	0.697	-2.6	5.8
Clc1ccc2c(c1)C(N1CCNCC1)Cc1ccccc1S2 (stereo unspecified)	-11.4	.	-1.1	0.546*	9.1	-1.3
CO[C@@]1(NC(=O)C2SC(=C(C(N)=O)C(=O)O)S2)C(=O)N2C(C(=O)O)=C(CSc3nnnn3C)CSC21 (stereo partly specified)	.	.	.	0.061*	.	.
O=C(Nc1cccnc1)c1ccc(NS(=O)(=O)c2cccc([N+](=O)[O-])c2)cc1	-5.7	1.1	-3.2	0.314*	-1.9	-0.2
Oc1ccc(-c2nc(-c3ccc(F)cc3)c(-c3ccncc3)[nH]2)cc1	.	3.3	0.1	0.318*	-13.0	1.0
O=c1[nH]c(=O)n(C2CC(O)C(CO)O2)cc1F (stereo unspecified)	.	.	.	0.0625*	.	.
